# Measurements from doi:10.1101/2024.03.05.583629.
# Biological target: pT7_6His-AlfaTag-HOXD13 (human, UniProt P35453 263-343)
# Assay: PADIT-seq
# Details: dsDNA, one strand shown
# pT7_6His-AlfaTag-HOXD13, sequence (P35453 263-343): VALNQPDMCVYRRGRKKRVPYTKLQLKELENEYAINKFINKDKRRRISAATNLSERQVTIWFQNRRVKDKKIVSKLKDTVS
row,Sequence,binding signal [log2FC]
1,CTCGAGGATATCAAGATCTGGCCTCGGCCCCATAAAAGGAACCTCTAGCTAGCCGACTCACTATAGGGATAATCGCCCTGAGCAAAGACC,2.77 ± 0.0828
2,CTCGAGGATATCAAGATCTGGCCTCGGCTTTTTACAAGGAACCTCTAGCTAGCCGACTCACTATAGGGATAATCGCCCTGAGCAAAGACC,3.28 ± 0.0787
3,CTCGAGGATATCAAGATCTGGCCTCGGCTTTTTATTCGGAACCTCTAGCTAGCCGACTCACTATAGGGATAATCGCCCTGAGCAAAGACC,1.86 ± 0.0775
4,CTCGAGGATATCAAGATCTGGCCTCGGCCCTATAAAAGGAACCTCTAGCTAGCCGACTCACTATAGGGATAATCGCCCTGAGCAAAGACC,2.89 ± 0.0925
5,CTCGAGGATATCAAGATCTGGCCTCGGCAGCCTAAAAGGAACCTCTAGCTAGCCGACTCACTATAGGGATAATCGCCCTGAGCAAAGACC,-0.607 ± 0.118
6,CTCGAGGATATCAAGATCTGGCCTCGGCTCTCCACGCGGAACCTCTAGCTAGCCGACTCACTATAGGGATAATCGCCCTGAGCAAAGACC,-0.925 ± 0.119
7,CTCGAGGATATCAAGATCTGGCCTCGGCACTGTAAAAGGAACCTCTAGCTAGCCGACTCACTATAGGGATAATCGCCCTGAGCAAAGACC,1.95 ± 0.0803
8,CTCGAGGATATCAAGATCTGGCCTCGGCTTTTTAGCGGGAACCTCTAGCTAGCCGACTCACTATAGGGATAATCGCCCTGAGCAAAGACC,-0.0861 ± 0.121
9,CTCGAGGATATCAAGATCTGGCCTCGGCCCAGTAAAAGGAACCTCTAGCTAGCCGACTCACTATAGGGATAATCGCCCTGAGCAAAGACC,2.32 ± 0.0885
10,CTCGAGGATATCAAGATCTGGCCTCGGCGAACTAAAAGGAACCTCTAGCTAGCCGACTCACTATAGGGATAATCGCCCTGAGCAAAGACC,-0.56 ± 0.0894
11,CTCGAGGATATCAAGATCTGGCCTCGGCGCTATAAAAGGAACCTCTAGCTAGCCGACTCACTATAGGGATAATCGCCCTGAGCAAAGACC,2.83 ± 0.0721
12,CTCGAGGATATCAAGATCTGGCCTCGGCTCTTTAAAAGGAACCTCTAGCTAGCCGACTCACTATAGGGATAATCGCCCTGAGCAAAGACC,2.42 ± 0.0868
13,CTCGAGGATATCAAGATCTGGCCTCGGCGTTTTACACGGAACCTCTAGCTAGCCGACTCACTATAGGGATAATCGCCCTGAGCAAAGACC,2.15 ± 0.0769
14,CTCGAGGATATCAAGATCTGGCCTCGGCGAGGTAAAAGGAACCTCTAGCTAGCCGACTCACTATAGGGATAATCGCCCTGAGCAAAGACC,-0.51 ± 0.0909
15,CTCGAGGATATCAAGATCTGGCCTCGGCGTTTTACTCGGAACCTCTAGCTAGCCGACTCACTATAGGGATAATCGCCCTGAGCAAAGACC,0.701 ± 0.0889
16,CTCGAGGATATCAAGATCTGGCCTCGGCATTTTAAGGGGAACCTCTAGCTAGCCGACTCACTATAGGGATAATCGCCCTGAGCAAAGACC,1.95 ± 0.0802
17,CTCGAGGATATCAAGATCTGGCCTCGGCCCGATAAAAGGAACCTCTAGCTAGCCGACTCACTATAGGGATAATCGCCCTGAGCAAAGACC,1.27 ± 0.0909
18,CTCGAGGATATCAAGATCTGGCCTCGGCGTTTTAGGGGGAACCTCTAGCTAGCCGACTCACTATAGGGATAATCGCCCTGAGCAAAGACC,1.59 ± 0.0927
19,CTCGAGGATATCAAGATCTGGCCTCGGCCGCCCAAAGGGAACCTCTAGCTAGCCGACTCACTATAGGGATAATCGCCCTGAGCAAAGACC,-0.802 ± 0.123
20,CTCGAGGATATCAAGATCTGGCCTCGGCTAGATAAAAGGAACCTCTAGCTAGCCGACTCACTATAGGGATAATCGCCCTGAGCAAAGACC,0.188 ± 0.107
21,CTCGAGGATATCAAGATCTGGCCTCGGCTGTCTAAAAGGAACCTCTAGCTAGCCGACTCACTATAGGGATAATCGCCCTGAGCAAAGACC,-0.572 ± 0.102
22,CTCGAGGATATCAAGATCTGGCCTCGGCATTGTAAAAGGAACCTCTAGCTAGCCGACTCACTATAGGGATAATCGCCCTGAGCAAAGACC,2.55 ± 0.0888
23,CTCGAGGATATCAAGATCTGGCCTCGGCGCGTTAGCGGGAACCTCTAGCTAGCCGACTCACTATAGGGATAATCGCCCTGAGCAAAGACC,-0.986 ± 0.133
24,CTCGAGGATATCAAGATCTGGCCTCGGCGCGTAAGCGGGAACCTCTAGCTAGCCGACTCACTATAGGGATAATCGCCCTGAGCAAAGACC,-0.575 ± 0.113
25,CTCGAGGATATCAAGATCTGGCCTCGGCCGCCCAATTGGAACCTCTAGCTAGCCGACTCACTATAGGGATAATCGCCCTGAGCAAAGACC,-0.555 ± 0.114
26,CTCGAGGATATCAAGATCTGGCCTCGGCTTTTTACCGGGAACCTCTAGCTAGCCGACTCACTATAGGGATAATCGCCCTGAGCAAAGACC,0.978 ± 0.0873
